# This is a sample that favours compounds with a hit; in the whole collection about 9.2% have one here.
# ELG1 DNA repair: ELG1-dependent DNA repair inhibition. HEK293T ELG1-luciferase reporter, luminescence, 16 h; DNA damage induced by 5-fluorouridine. 2.3% of 330,000 active. Potency, µM (top dose mostly 46.1 µM), usual class: inhibitors; further: nearly all actives have a fitted effect of over 55% in size
#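 Overnight (16 hr) co-exposure of 2,000 cells/well to 5-fluorouridine and compound at 37 °C preceded detection. Luciferase was quantified via ONE-Glo luminescence; loss of signal denotes inhibition.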
# Rab9 promoter act: activates the Rab9 promoter; Huh7 Rab9 promoter-luciferase reporter, luminescence, 24 h; Potency, µM (highest dose often 9.22 µM), usual class: activators; 2.8% of 320,000 active; AID 485297; further: nearly all actives have a fitted effect of over 60% in size
#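 Luminescence from Amplite-detected luciferase (10 minutes, ambient) reports Rab9 promoter activation. Before that, stable Rab9-luciferase Huh7 cells (1500/well, reduced-serum OP-MEM I plus 10% FBS) were exposed to compound for 24 hours at 37C.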
# ELG1 genotoxic: induces genotoxicity in HEK293T cells with luciferase-tagged ELG1 | HEK293T ELG1-luciferase reporter, luminescence, 16 h | Potency, µM (titrated, usually from 46 µM), actives largely listed as activators | 1.3% of 330,000 active; further: nearly all actives have a fitted effect of over 60% in size
#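 After overnight (16 hr) compound treatment at 37 °C, ELG1-luciferase HEK293T cells were lysed with ONE-Glo; luminescence quantified 30 min later at room temperature.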
# NPC1 promoter act: activators of NPC1 promoter | Huh7 NPC1 promoter luciferase reporter, 24 h | Potency, µM (highest dose often 9.22 µM), actives largely listed as activators | 2.4% of 320,000 active | AID 485313; further: nearly all actives have a fitted effect of over 60% in size
#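 Readout is luciferase luminescence, reflecting NPC1 promoter activation in stably transfected Huh7 cells after 24 h compound exposure at 37 °C in reduced-serum medium with 10% FBS.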
# FLuc counter: counter-screen for miR-21 project: firefly luciferase inhibitors or activators; P08659; purified FLuc, Km substrates, luminescence inhibition; Potency, µM (top dose mostly 57.5 µM), hits mostly inhibitors; 6.9% of 360,000 active; AID 588342; further: nearly all actives have a fitted effect of over 55% in size
# Target sequence (P08659 whole entry, looked up): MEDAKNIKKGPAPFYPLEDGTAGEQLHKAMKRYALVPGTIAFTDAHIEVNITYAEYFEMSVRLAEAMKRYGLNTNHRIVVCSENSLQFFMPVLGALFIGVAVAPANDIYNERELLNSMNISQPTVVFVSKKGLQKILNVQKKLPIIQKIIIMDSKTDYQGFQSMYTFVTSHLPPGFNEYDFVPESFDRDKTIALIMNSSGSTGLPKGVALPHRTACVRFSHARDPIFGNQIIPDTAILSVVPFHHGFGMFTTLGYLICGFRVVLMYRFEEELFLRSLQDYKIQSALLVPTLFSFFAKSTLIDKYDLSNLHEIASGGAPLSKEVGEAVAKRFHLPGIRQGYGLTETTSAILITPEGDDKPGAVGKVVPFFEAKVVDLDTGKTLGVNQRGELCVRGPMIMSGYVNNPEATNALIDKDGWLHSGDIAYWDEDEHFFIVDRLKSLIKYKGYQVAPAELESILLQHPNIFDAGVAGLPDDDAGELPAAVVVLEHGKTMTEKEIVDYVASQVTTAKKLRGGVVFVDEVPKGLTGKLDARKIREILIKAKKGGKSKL
#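 Purified P. pyralis luciferase, 10 nM final, with Km-level 10 uM D-luciferin and 10 uM ATP in 50 mM Tris acetate pH 7.5, 10 mM Mg acetate, 0.01% Tween-20, 0.05% BSA; 6-point qHTS titration about 60 µM downward; luminescence read.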
# SMN2 splice enh: increases expression of the SMN2 splice variant; 2.8% of 210,000 active; AID 1458; Potency, µM (titrated, usually from 46.1 µM), actives largely listed as activators; HEK293 SMN2-luciferase splicing reporter, luminescence, 30-36 h; further: nearly all actives have a fitted effect of over 55% in size
#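 HEK293 cells carry an SMN2 […]–luciferase reporter in which exon 7 inclusion puts luciferase in frame. Cells were plated 10-12 h before compound addition, then incubated 30-36 h at 37C. ONE-Glo luminescence was read; sodium butyrate at 4.5 mM final served as control.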
# A number is an active result; - = inactive; ? = inconclusive; . = no result shown; [ ] = dose if it differs, or a comment. The call rests on the fitted dose curve; in most records, active means well fitted curve in the direction sought with a large enough effect; inconclusive means small, poorly fitted or top-dose-only effect, or another doubt; inactive means no such curve, though single readings can be large; an effect the other way counts as inactive or inconclusive.
SMILES,ELG1 DNA repair,Rab9 promoter act,ELG1 genotoxic,NPC1 promoter act,FLuc counter,SMN2 splice enh
CCCOc1cccc(C(=O)Nc2cccc(NC(=O)c3ccco3)c2)c1,-,-,-,-,17µM,-
COC(=O)C1=CN(c2cccc(C)c2)C=C(C(=O)OC)C1c1cc(OC)c(O)c([N+](=O)[O-])c1,-,-,-,-,17µM,-
Cc1nc(NC(=O)c2ccc(Br)o2)sc1C,?,?,-,?,7.57µM,?
O=C(COC(=O)c1ccc(O)cc1O)Nc1cccc2ccccc12,-,-,-,-,.,.
CCOc1cc(/C=C2/C(=N)N3C(=NC2=O)SN=C3S(=O)(=O)C(C)C)ccc1OC(=O)c1ccco1,-,-,-,-,-,.
Cc1ccc(Nc2ccccc2)cc1,-,-,-,-,-,-
COc1ccc(C)cc1NC(=O)C(=O)NCc1ccncc1,-,-,-,-,-,.
COc1ccc(-c2cc3ccccc3c(=O)o2)cc1,.,.,.,.,.,13µM
Cc1nn(-c2ccccc2)c2c1C(c1ccc([N+](=O)[O-])cc1)C(C#N)=C(N)O2 (stereo not given),-,-,-,-,-,.
Cc1ccccc1Nc1oc(-c2ccccc2)nc1-c1cccs1,.,.,.,.,.,-
CC(C(=O)O)c1ccc(C(=O)c2ccccc2)s1 (stereo not given),?,-,?,-,16.9µM,.
Cc1[nH]c2ccccc2c1C=NNC(=O)c1cc(-c2cccnc2)nc2ccccc12,16.4µM,.,-,.,.,.
O=c1oc2ccccc2c(Nc2ccccc2O)c1[N+](=O)[O-],-,-,-,-,-,.
COc1ccc2cc(C(N)=O)c(=Nc3ccccc3)oc2c1,?,1.58µM,?,3.55µM,-,-
Cc1cccc(C(=O)O/N=C2\CCSc3ccc(C)cc32)c1,-,-,-,-,?,-
Cc1cc(=O)oc2cc(NC(=O)c3ccccc3OC(F)F)ccc12,?,3.2µM,?,4µM,?,.
Cn1cnc(S(=O)(=O)N2CCN(C(c3ccc(F)cc3)c3ccc(F)cc3)CC2)c1,?,-,-,-,-,.
CCCNC(=O)/C=C/c1ccc(C(C)C)cc1,?,-,?,-,16.9µM,?
COc1ccc(CCNC(=O)c2c(Cl)ccc(Cl)c2OC)cc1OC,-,-,-,-,-,.
COC(=O)c1ccc(C(=O)OC)c(NC2=NS(=O)(=O)c3ccccc32)c1,-,-,-,-,-,-
O=C(c1cc2ccccc2oc1=O)N(Cc1cccc(Cl)c1)C1CCS(=O)(=O)C1 (stereo not given),.,.,.,.,-,-
Cc1nc(-c2ccc(S(=O)(=O)N3CCN(c4cccc(Cl)c4)CC3)cc2)co1,.,.,.,.,-,.
COc1ccc(C(=O)Nc2ccccc2C(=O)Nc2ccncc2)cc1,?,?,?,?,1.69µM,.
Cc1ccc(Nc2ncnc3sc(C)c(C)c23)cc1C,?,-,?,-,?,?
O=C(Nc1nc(-c2ccccn2)cs1)c1ccc2c(c1)OCCO2,?,1.8µM,?,2.8µM,1.1µM,.
SMILES,ELG1 DNA repair,Rab9 promoter act,ELG1 genotoxic,NPC1 promoter act,FLuc counter,SMN2 splice enh
O=C(Nc1ccccc1F)C(=O)c1cn(CC(=O)N2CCCCC2)c2ccccc12,-,-,-,-,5.36µM,?
Cc1ccc(C2=NC(c3ccccc3)=Nc3ccc(Cl)cc3N2)cc1,.,.,.,.,11µM,-
c1ccc(Nc2nc(CSc3ncn[nH]3)cs2)cc1,?,?,-,?,15.1µM,-
O=C(Nc1ccc(S(=O)(=O)N2CCOCC2)cc1)c1cc(-c2cc(Cl)ccc2O)n[nH]1,23µM,-,-,-,-,.
O=C(c1cc2c(s1)-c1ccccc1OC2)N1CCCC1,?,2.8µM,?,?,12µM,-
CCOc1ccc(NC(=O)c2ccc3c(=O)n4nc(Nc5ccccc5C)sc4nc3c2)cc1,.,.,.,.,-,.
COc1cc(/C=N/N=C(/N)c2nonc2N)cc(Br)c1OCc1cccc(C)c1,-,-,-,-,-,-
Cc1ccc(Cn2cc(S(=O)(=O)c3ccccc3)c(=O)c3cc(F)c(N4CCOCC4)cc32)cc1,.,.,.,.,-,.
Oc1ccc(Br)cc1C1Nc2ccccc2S1 (stereo not given),?,?,?,-,?,.
O=C(COC(=O)c1ccco1)c1ccc(F)cc1,-,-,?,-,2.7µM,.
CCc1sc(C(=O)Nc2nc(C)cs2)cc1C,?,?,?,1.3µM,1.9µM,.
Cc1ccc(C(=O)Nc2cccc(C(=O)O)c2)cc1S(=O)(=O)N1CCCCC1,?,0.398µM,?,0.794µM,0.338µM,11.2µM
CC(=O)Nc1sc(-c2ccc(Cl)cc2)nc1-c1ccccc1,-,-,-,-,-,.
COc1ccc(-c2cn(Cc3cccc(OC)c3)nn2)cc1,?,-,-,-,?,.
CCOc1ccc(-n2ccc(=O)c(C(=O)Nc3ccc(S(=O)(=O)Nc4ncccn4)cc3)n2)cc1,-,-,-,-,-,.
Nc1ncnc2c1ncn2[C@@H]1O[C@H](CO)[C@H](O)[C@H]1O,.,.,.,.,.,-
O=C(c1cc2nc(-c3ccco3)cc(C(F)(F)F)n2n1)N1CCCCCC1,-,-,-,-,21.3µM,-
CCOC(=O)c1c(C)[nH]c(C(=O)COC(=O)c2ccc(O)cc2)c1C,-,-,-,-,-,.
CCCCNC(=O)CSc1nc(COc2ccccc2)nc2ccccc12,-,-,-,-,-,-
Nc1ccc2nc(CCc3ccccc3)[nH]c2c1,?,?,-,-,?,?
CCOc1ccc(C(=O)Nc2ccc(Cl)cn2)cc1Cl,?,2.51µM,?,2.51µM,4.78µM,?
CSc1ccc(/C=C(/NC(=O)c2ccc(C)cc2)C(=O)Nc2cccc(F)c2)cc1,-,-,-,-,-,-
COc1ccc(C)cc1NC(=S)N1CC(C)OC(C)C1 (stereo not given),-,-,-,-,-,.
CSc1ccc(/C=N/n2c(C)cc(C)cc2=O)cc1,?,2.8µM,10µM,?,15µM,?
COc1ccc(OC)c(C2C=C(C34CC5CC(CC(C5)C3)C4)NC(=S)N2)c1 (stereo not given),?,-,-,-,-,-
SMILES,ELG1 DNA repair,Rab9 promoter act,ELG1 genotoxic,NPC1 promoter act,FLuc counter,SMN2 splice enh
CC(=O)c1cccc(NC(=O)N2CCc3ccccc3C2)c1,?,?,?,4µM,13µM,-
COc1cc(/C=N/n2c(-c3ccc4c(c3)NC(=O)CO4)csc2=Nc2cccc(C)c2)ccc1O,15µM,-,-,-,?,-
COc1ccc(/C=N/NC(=O)c2nc(-c3ccccc3)n(-c3ccccc3)n2)cc1OC,13µM,-,-,-,17µM,-
Cc1ccc(NC(=O)c2cc3c(s2)CCCC3)cc1,?,1.4µM,?,3.2µM,5.4µM,13µM
Cc1ccc(Sc2ccc(N)cn2)cc1,?,-,-,-,?,.
COc1ccc(-c2nc(SCC(=O)NC3CCCC3)c(-c3ccc(F)cc3)[nH]2)cc1OC,.,.,.,.,?,-
Nc1ccc(Cc2nc3cc4ccccc4cc3[nH]2)cc1,?,?,-,?,19µM,13µM
